Assay outcomes from PubChem.
MazF activator: activators of E. coli MazEF toxin-antitoxin RNase, primary screen, biochemical, fluorescence, uHTS; hit rate 0.32% among 350,000; activation, % at 20 µM; FAM/BHQ RNA-DNA oligo cleavage fluorescence, 5 h; in the data active = activation above about 50%
BoNT-F LC inh: BoNT/F light chain protease inhibitors, primary screen, biochemical, flow cytometry, MLPCN library; Botulinum neurotoxin type F light chain protease (Clostridium botulinum); Multiplex microsphere protease cleavage assay; inhibition, % at 10 µM; hit rate 0.22% among 360,000; AID 588497, 2011; in the data active = inhibition above about 35%, passing the limit was not always enough; inconclusive = no clear call, values can overlap the other calls
VHR inh abs: VHR1 phosphatase inhibitors, primary screen, biochemical, absorbance, uHTS | inhibition, % at 13.3 µM | recombinant VHR phosphatase, pNPP absorbance | Dual specificity protein phosphatase 3 (Homo sapiens), P51452 | AID 1654, 2009 | hit rate 0.52% among 290,000; in the data active = inhibition above about 50%
BoNT-A LC inh2: BoNT/A light chain protease inhibitors, primary screen, biochemical, flow cytometry, MLPCN library; hit rate 0.17% among 360,000; multiplex microsphere protease substrate cleavage; AID 588499, 2011; inhibition, % at 10 µM
Bead autofluor: flagged as autofluorescent in microsphere protease counterscreen | fluorescence intensity (test concentration not listed) | compound autofluorescence counterscreen, microsphere flow cytometry; stronger effect = higher value | AID 624483 | hit rate 3.1% among 360,000; in the data active = fluorescence intensity above about 16000; inconclusive = no clear call, values can overlap the other calls
Anthrax LF prot: Bacillus anthracis LF protease inhibitors, primary screen, biochemical, multiplex microsphere, MLPCN library. hit rate 0.12% among 360,000. Lethal factor (Bacillus anthracis), P15917. inhibition, % at 10 µM. AID 588501, 2011. multiplex microsphere protease cleavage assay
Large screens that a line does not name were inactive. In the library only some 4.1% were active in any assay of this set; here they are far more common. Rule as the data show it, unless noted: active = inhibition above about 30%; inconclusive = no clear call, values can overlap the other calls; inactive = below that.

C[C@H](CO)N1C[C@H](C)[C@@H](CN(C)Cc2ccc(Cl)c(Cl)c2)Oc2c(NS(=O)(=O)c3cn(C)cn3)cccc2C1=O	none (no result: VHR inh abs)
CCOc1cc(CN2CCCCCC2)ccc1OC	VHR inh abs 57.0
O=C(NC1CCCCC1)C(c1ccc(F)cc1)N(C(=O)c1csnn1)C1CC1 (configuration not stated)	none
O=C1c2ccccc2C(=O)N1c1ccc(S(=O)(=O)N2CCCCC2)cc1	BoNT-F LC inh inconclusive
CCC(CO)Oc1cc(NC(=O)c2ccc(C)cc2)c2ncn(C(C)C)c2c1 (configuration not stated)	none (no result: VHR inh abs)
COc1cc(CN2CCc3c([nH]c4ccccc34)C2)cc(OC)c1	Bead autofluor 18016
O=C(CSc1nc2cc(Cl)c(Cl)cc2[nH]1)c1ccc2c(c1)OCO2	MazF activator 50.7
C=CCNCCOCCOc1ccc(C)cc1[N+](=O)[O-]	Bead autofluor 21806
CCCc1cc(C(N)=O)c(NC(=O)c2cc(C)on2)s1	BoNT-A LC inh2 inconclusive, Bead autofluor 16687
CCOC(=O)/C(C(N)=NCC(C)C)=C(/O)c1ccccc1	none
CCCSc1nnc(NC(=O)c2nc(SC)ncc2Cl)s1	BoNT-A LC inh2 inconclusive, Bead autofluor 19506
O=C(C1CC1)N1CCN(c2ccc(O)cc2)CC1	VHR inh abs 56.2
O=C(OCC(=O)N1CCN(c2ccccc2)CC1)c1cnc(Cl)c(Cl)c1	none (no result: MazF activator, BoNT-F LC inh, BoNT-A LC inh2, Bead autofluor, Anthrax LF prot)
CC(=O)Nc1cc(C(F)(F)F)ccc1OCCOc1ccccc1	BoNT-A LC inh2 inconclusive, Bead autofluor 21706 (no result: VHR inh abs)
CC1CCCC(C)N1C(=O)COc1ccc(C(=O)N/N=C/c2ccc(C(=O)O)cc2)cc1 (configuration not stated)	none
CCOC(=O)c1ccc(NC(=O)C2(c3ccc(OC)cc3)CCOCC2)cc1	MazF activator 60
CC(C)[C@H](NC(=O)c1ccccc1)C(=O)OCC(=O)c1ccc2c(c1)NC(=O)CO2	Bead autofluor 23418
Cc1ccc2c(COC(=O)c3ccccc3Cl)cc(=O)oc2c1	none
Cc1onc(-c2ccccc2Cl)c1C(=O)Nc1ccc(-c2cn3cccnc3n2)cc1	BoNT-A LC inh2 inconclusive, Bead autofluor 16485
CCOC(=O)C1CCCN(C(=O)c2cc3cc(OC)c(OC)cc3[nH]2)C1 (configuration not stated)	none
O=[N+]([O-])c1ccc(C=NN2CCCCCC2)cc1	none (no result: VHR inh abs)
CCOC(=O)c1cnn(CCOC(=O)c2ccccc2)c1NC(=O)c1ccccc1	none
O=C(O)CCCN1C(=O)/C(=C/c2ccncc2)SC1=S	none
CCOC(=O)CSc1nc2c(sc(=S)n2Cc2ccco2)c(=O)n1-c1ccc(F)cc1	BoNT-A LC inh2 inconclusive, Bead autofluor 16594
Cc1ccnc(-n2c(C)cc(C=C3C(=O)N(C)C(=S)N(C)C3=O)c2C)c1	BoNT-A LC inh2 32
CCN(CC)c1ccc(C=C2C(=O)OC(c3ccccc3)OC2=O)cc1 (configuration not stated)	none
